Measured values reported in PubChem BioAssay (NCI).
About 79,000 compounds went through this panel and 15% of them were active in at least one assay; those are over-represented in the sample as a whole. The source made the active and inactive calls. No stated cut-off is given here; in the data, active means growth inhibition above about 70%; inactive means the rest.

How the values were obtained:
[1] = NCI Yeast Anticancer Drug Screen. Data for the rad50 strain (AID 155);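 further: 0% = growth of vehicle-only cultures of the same strain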; conditions: S. cerevisiae rad50 strain growth inhibition, stronger effect = higher value
Procedure, shortened: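 Cells are treated with compound, grown, and their growth is then scored against vehicle-only cultures of the same repair-deficient yeast strain.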

[2] = NCI Yeast Anticancer Drug Screen. Data for the mec2-1 strain (AID 157); conditions: S. cerevisiae mec2-1 strain, stronger effect = higher value
Procedure, shortened: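 Mutant yeast (mec2-1) grown with compound; growth inhibition relative to vehicle control reported.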

[3] = NCI Yeast Anticancer Drug Screen. Data for the sgs1 mgt1 strain (AID 161);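 further: 0% = growth of cultures given vehicle only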; conditions: S. cerevisiae sgs1 mgt1 strain, stronger effect = higher value
Procedure, shortened: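 Compounds are added to genetically altered yeast, and growth is compared with cultures given vehicle alone to give percent inhibition.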

[4] = NCI Yeast Anticancer Drug Screen. Data for the cln2 rad14 strain (AID 165);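 further: 0% = growth equal to vehicle treated cultures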; conditions: S. cerevisiae cln2 rad14 strain, stronger effect = higher value
Procedure, shortened: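 Readout is yeast growth inhibition versus vehicle-treated controls, using a strain with cln2 and rad14 alterations exposed to compound.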

[5] = NCI Yeast Anticancer Drug Screen. Data for the bub3 strain (AID 167); conditions: S. cerevisiae bub3 mutant strain, stronger effect = higher value
Procedure, shortened: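 Part of a panel of yeast mutants defective in DNA damage repair or cell cycle regulation. Each strain is grown with compound, and inhibition is calculated relative to solvent-treated cultures.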

[6] = NCI Yeast Anticancer Drug Screen. Data for the mlh1 rad18 strain (AID 175); conditions: S. cerevisiae mlh1 rad18 strain growth inhibition, stronger effect = higher value
Procedure, shortened: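 Genetically defined yeast (DNA repair-deficient) exposed to compounds; growth inhibition determined relative to vehicle.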

[7] = at 5.0 µM (retest, dose inferred, filed as 0.5)
[8] = at 50.0 µM (retest, dose inferred, filed as 5.0)

Measured: growth inhibition

N#Cc1ccc2nc3ccc(N)cc3nc2c1
inactive: [1]; [7] -22% | [2]; [7] 4% | [2]; at 50.0 µM 39.1% | [3]; [7] -18% | [3]; at 50.0 µM 20.1% | [4]; [7] -6% | [4]; at 50.0 µM 10.6% | [5]; [7] -13% | [5]; at 50.0 µM 43.3% | [6]; [7] -5% | [6]; at 50.0 µM 48%
active: [1]; [8] 96% | [1]; at 50.0 µM 79.2% | [2]; [8] 76% | [3]; [8] 86% | [4]; [8] 82% | [5]; [8] 82% | [6]; [8] 96%

O=C1C=CC(=O)c2ccc(=O)ccc21
inactive: [1]; [7] 38% | [1]; at 50.0 µM 22.6% | [2]; [7] 25% | [2]; at 50.0 µM -1.45% | [3]; [7] 38% | [3]; at 50.0 µM 25.9% | [4]; [7] 20% | [4]; at 50.0 µM 28.4% | [5]; [7] 27% | [5]; at 50.0 µM -1.35% | [6]; at 50.0 µM 51.2%
active: [1]; [8] 99% | [2]; [8] 99% | [3]; [8] 99% | [4]; [8] 98% | [5]; [8] 99% | [6]; [7] 71% | [6]; [8] 98%

Cc1ccc(SC2C(=O)C3(C)CCC2C3(C)C)cc1 (stereo not given)
active: [3]; at 50.0 µM 72.2% | [6]; at 50.0 µM 82%
inactive: [1]; [7] -1% | [1]; [8] 32% | [1]; at 50.0 µM 64.2% | [2]; [7] -1% | [2]; [8] 27% | [2]; at 50.0 µM 28.8% | [3]; [7] -2% | [3]; [8] 44% | [4]; [7] -1% | [4]; [8] 1% | [4]; at 50.0 µM -21.7% | [5]; [7] 2% | [5]; [8] 28% | [5]; at 50.0 µM 37.5% | [6]; [7] 0% | [6]; [8] 52%

CCCCCCCCCc1ccc(O)c(Cl)c1
active: [1]; [8] 94% | [1]; at 50.0 µM 99.7% | [2]; [8] 90% | [2]; at 50.0 µM 99.8% | [3]; [8] 99% | [3]; at 50.0 µM 99.2% | [4]; [8] 97% | [4]; at 50.0 µM 99.5% | [5]; [8] 86% | [5]; at 50.0 µM 99.4% | [6]; [8] 99% | [6]; at 50.0 µM 99.5%
inactive: [1]; [7] -28% | [2]; [7] -3% | [3]; [7] -2% | [4]; [7] -12% | [5]; [7] -1% | [6]; [7] -9%

C=C1C(=O)[C@]23C[C@H]1CC[C@H]2[C@@]12CO[C@@H](O)[C@@H]1C(C)(C)[C@@H](O)C[C@@H]2OC3=O
inactive: [1]; [7] 8% | [1]; [8] 6% | [1]; at 50.0 µM 2.3% | [2]; [7] -19% | [2]; at 50.0 µM -5.25% | [3]; [7] 9% | [3]; [8] 27% | [3]; at 50.0 µM 25.4% | [4]; [7] -7% | [4]; at 50.0 µM 67.2% | [5]; [7] -5% | [5]; at 50.0 µM -0.9% | [6]; [7] -1% | [6]; [8] 11% | [6]; at 50.0 µM 24.4%
active: [2]; [8] 79% | [4]; [8] 95% | [5]; [8] 95%

Oc1cccc2cc(Br)cnc12
active: [1]; [8] 99% | [1]; at 50.0 µM 84% | [2]; [8] 99% | [2]; at 50.0 µM 91.6% | [3]; [8] 99% | [3]; at 50.0 µM 81.5% | [4]; [8] 99% | [4]; at 50.0 µM 88.8% | [5]; [8] 99% | [5]; at 50.0 µM 88.2% | [6]; [8] 99% | [6]; at 50.0 µM 74.7%
inactive: [1]; [7] 24% | [2]; [7] -17% | [3]; [7] -10% | [4]; [7] 2% | [5]; [7] -25% | [6]; [7] 21%

C(=C/c1ccccc1)/C=N/Nc1ccccc1
inactive: [1]; [7] -139% | [1]; [8] -112% | [1]; at 50.0 µM -15.8% | [2]; [7] -52% | [2]; [8] -50% | [2]; at 50.0 µM 9.7% | [3]; [7] -53% | [3]; [8] -52% | [3]; at 50.0 µM -23.8% | [4]; [7] -61% | [4]; [8] -64% | [4]; at 50.0 µM -9% | [5]; [7] -72% | [5]; [8] -59% | [5]; at 50.0 µM 36.5% | [6]; [7] -107% | [6]; [8] -79% | [6]; at 50.0 µM 2.35%

CC(C)C1=C2CCC3(C)C(CCC4C5C6OCC5(CCC6(C)C)CCC43C)C2(C)CC1 (stereo not given)
inactive: [1]; [7] 22% | [1]; [8] 49% | [2]; [7] 6% | [2]; [8] 40% | [3]; [7] 19% | [3]; [8] 69% | [4]; [7] 27% | [4]; [8] 62% | [5]; [7] 10% | [5]; [8] 57% | [6]; [7] 17% | [6]; [8] 45% | [6]; at 50.0 µM 65.5%
active: [1]; at 50.0 µM 72.5% | [2]; at 50.0 µM 77.5% | [3]; at 50.0 µM 82.3% | [4]; at 50.0 µM 83.7% | [5]; at 50.0 µM 77%

C/C(O)=C(/C=N\C(=S)Nc1ccc(Cl)c(Cl)c1)C(=O)Nc1ccccc1C
inactive: [1]; [7] -11% | [1]; [8] 40% | [1]; at 50.0 µM 67% | [2]; [7] -6% | [2]; [8] 26% | [2]; at 50.0 µM 39.6% | [3]; [7] 1% | [3]; [8] 22% | [4]; [7] -7% | [4]; [8] 34% | [4]; at 50.0 µM -10.2% | [5]; [7] -15% | [5]; [8] 13% | [5]; at 50.0 µM 51.6% | [6]; [7] 11% | [6]; [8] 22% | [6]; at 50.0 µM 57.7%
active: [3]; at 50.0 µM 73.5%

CCC(CC=C(C)C)(CC=C(C)C)c1ccncc1 (tested in a mixture with another compound)
active: [1]; [8] 84% | [1]; at 50.0 µM 97.8% | [2]; [8] 76% | [2]; at 50.0 µM 99% | [3]; [8] 80% | [3]; at 50.0 µM 98.9% | [4]; at 50.0 µM 70.5% | [5]; [8] 76% | [5]; at 50.0 µM 93.2% | [6]; [8] 74% | [6]; at 50.0 µM 96.2%
inactive: [1]; [7] -7% | [2]; [7] -8% | [3]; [7] 1% | [4]; [7] -5% | [4]; [8] 50% | [5]; [7] 1% | [6]; [7] -4%
